Measurements published in PubChem BioAssay (NCATS).
Several values for one entry are separate records, joined by “and”; a condition that tells them apart may be missing. Equal entries are not always repeated. Records with an inconclusive call do not appear. Entries that show only a call come without a potency. Activity calls are given as the source filed them. Unless noted, calls come from the whole dose curve; as a rule, active = well fitted curve in the direction sought with a large enough effect; inconclusive = small, poorly fitted or top-dose-only effect, or another doubt; inactive = no such curve, though single readings can be large; an effect the other way counts as inactive or inconclusive.

What was measured:
[1] = target: Arylsulfatase A (Homo sapiens) (UniProt P15289); assay: qHTS screen for enhancers of Arylsulfatase A (ASA1): LOPAC Validation Assay (AID 720538)
In short: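 SV40-transformed fibroblasts from an MLD patient (ASA-I179S) were treated with compound for 48 h at 37 C. They were then lysed with 0.5 mM pNCS substrate (final) for 14 h at room temperature and stopped with NaOH; signal read by fluorescence (Ex 525/Em 598 nm), with increase denoting enhanced activity.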

[2] = qHTS for compounds that reverse cellular toxicity of Amyloid beta (A-beta) peptide in yeast: LOPAC Validation Assay (AID 720559)
In short: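 Yeast expressing toxic A-beta grown with pinned compounds at 30 C for 48 hr. Growth measured as absorbance at 600 nm; data normalized to DMSO and to an equimolar FeCl3/clioquinol mixture as positive control.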

[3] = qHTS for Activators of Parkin Expression: LOPAC Validation Assay (NLuc Reporter) (AID 720572)
In short: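 Neuronal cells with a Parkin promoter-driven FLuc/NLuc coincidence reporter were treated 24 h at 37 C in 7-point dose response (LOPAC). NLuc luminescence read after FLuc; signals normalized to DMSO and positive control (100%).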

[4] = qHTS for Activators of Parkin Expression: LOPAC Validation Assay (FLuc Reporter) (AID 720573)
In short: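 Neuronal cell line stably expressing FLuc/NLuc coincidence reporter under the Parkin promoter, 1,500 cells/well, dosed 24 h after seeding in 7-point series for 24 h at 37 C. FLuc luminescence read; normalized to DMSO and positive control (100%).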

[5] = qHTS assay for small molecule agonists of the antioxidant response element (ARE) signaling pathway measured by Nrf2-dependant transcriptional activity (AID 720636; active = well fitted curve in the direction sought with a large enough effect in the repeat runs; an effect the other way counts as inactive or inconclusive)
In short: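 Quantitative HTS format in HepG2 cells stably expressing an ARE-luciferase reporter; 16 hr compound treatment at 37 C, luciferase signal detected with ONE-Glo.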

[6] = qHTS assay for small molecule agonists of the antioxidant response element (ARE) signaling pathway measured by Nrf2-dependant transcriptional activity - cell viability counter screen (AID 720653; active = well fitted curve in the direction sought with a large enough effect in the repeat runs; an effect the other way counts as inactive or inconclusive); conditions: ARE-bla HepG2 viability, CellTiter-Glo ATP luminescence, 16 h; max response: stronger effect = lower value
In short: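 ARE-bla HepG2 cells treated with compounds for 16 h at 37C; this counter screen measures viability as intracellular ATP by CellTiter-Glo luminescence after 30 min at room temperature.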

[7] = target: T1, Hexokinase-4 (Homo sapiens) + Glucokinase regulatory protein (Homo sapiens) (UniProt P35557+Q14397); assay: qHTS assay for inhibitors of recombinant human GCK-GKRP interaction: Diaphorase-coupled assay (AID 743205)
In short: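 Compounds pre-incubated 20 min with substrate, then 10 nM GST-GCK with 10 nM FLAG-GKRP added. GCK activity coupled via G6PDH and diaphorase to resorufin (5 mM glucose, 0.4 mM ATP, 0.15 mM NADP+, pH 7.6), read kinetically over 30 minutes at Ex 525/Em 590 nm.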

[8] = target: T1, Hexokinase-4 (Homo sapiens) + Glucokinase regulatory protein (Homo sapiens); assay: qHTS assay for inhibitors of recombinant human GCK-GKRP interaction: ADP-Glo assay (AID 743206)
In short: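 GST-GCK and FLAG-GKRP (15 nM each in the dispensed mix, with 2 uM S6P) react with 0.4 mM ATP and 5 mM glucose (final) in Hepes pH 7.6 for 60 min at room temperature. ADP is measured by ADP-Glo luminescence.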

[9] = target: T1, Hexokinase-4 (Homo sapiens) + Glucokinase regulatory protein (Homo sapiens); assay: qHTS assay for inhibitors of recombinant human GCK-GKRP interaction: HTRF assay (AID 743207)
In short: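 HTRF binding of 5 nM GST-GCK and 5 nM FLAG-GKRP with 2 uM S6P in pH 7.1 Hepes buffer (MgCl2, KCl, DTT, Tween 20, BSA). Anti-FLAG XL665 and anti-GST donor added, 60 min at room temperature; 665/615 nm read, normalized to with- and without-GCK controls.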

[10] = qHTS Assay for Identifying Gametocytocidal Compounds (AID 743244);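 note: actives lower the fluorescent signal which means gametocytes are killed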; conditions: P. falciparum 3D7 stage III-V gametocytes, alamarBlue, 72 h; max response: stronger effect = lower value
In short: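 3D7 gametocytes, stages III–V, 20,000/well; cpd 72 h, 37 °C/5% CO2; + alamarBlue 24 h; fluor. Ex 525/Em 598.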

[11] = qHTS assay for cell viability of HEK293 cells (AID 743288); conditions: ATP luminescence (CellTiter-Glo), 18 h; max response: stronger effect = lower value; note: nearly all actives have a fitted effect of over 50% in size
In short: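 Parental HEK293 cells, 2,000 per well, preincubated at least 5 h at 37 C, then exposed to compounds in DMSO for 18 h at 37 C. Viability by CellTiter-Glo ATP luminescence after 30 min at room temperature.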

[12] = qHTS assay for cell viability of the p53RE-bla HCT-116 cell line (AID 743292); note: nearly all actives have a fitted effect of over 55% in size
In short: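 Viability of compound-treated p53RE-bla HCT-116 cells is taken from ATP-dependent luciferase luminescence. Treatment lasts 16 h at 37 C after a 5 h settling period; detection follows 30 min at room temperature.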

[13] = qHTS profiling of the MIPE4 collection as inhibitors of Plasmodium falciparum (3D7) proliferation (AID 743344; call rule not given here); conditions: P. falciparum 3D7 in erythrocytes, SYBR Green DNA fluorescence, 72 h; at 28.5 µM (top of the series) unless noted
In short: (§1)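 Erythrocytes infected with P. falciparum (0.3% parasitemia, 2.5% hematocrit) incubated with compounds 72 h at 37 C, 5% CO2. Lysis with saponin/Triton buffer containing SYBR Green I, overnight at room temperature in the dark; DNA fluorescence (485/535 nm) normalised to 0.29 uM artemisinin and DMSO.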

[14] = qHTS profiling of the MIPE4 collection as inhibitors of Plasmodium falciparum (DD2) proliferation (AID 743345; call rule not given here); conditions: P. falciparum Dd2 in erythrocytes, SYBR Green DNA, 72 h; at 28.5 µM (top of the series) unless noted
In short: as §1

[15] = qHTS profiling of the MIPE4 collection as inhibitors of Plasmodium falciparum (DD2) proliferation (Rep 2) (AID 743346; call rule not given here); conditions: P. falciparum Dd2 in erythrocytes, SYBR Green DNA, 72 h; at 28.5 µM (top of the series) unless noted
In short: as §1

[16] = qHTS profiling of the MIPE4 collection as inhibitors of Plasmodium falciparum (HB3) proliferation (AID 743347; call rule not given here); conditions: P. falciparum HB3 in erythrocytes, SYBR Green DNA, 72 h; at 28.5 µM (top of the series) unless noted
In short: as §1

[17] = qHTS for small molecule inhibitors of Yes1 kinase: Counter Assay (AID 686950);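 note: no kinase present so only ADP-Glo detection of a fixed ADP amount is tested; luminescence from ADP-Glo reporting ADP in a fixed ATP and ADP mixture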
In short: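 Enzyme-free detection counter-screen: compounds preincubated 20 min in buffer, then 0.08 mM ATP plus 0.02 mM ADP added for 60 min at room temperature; ADP-Glo luminescence. Buffer 50 mM Tris pH 7.5, 10 mM MgCl2, 150 mM NaCl; normalized to ATP+ADP and ATP-only controls.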

[18] = qHTS profiling for inhibitors of Plasmodium falciparum (3D7) proliferation (AID 743322; call rule not given here;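 note: infected erythrocytes exposed to compound for 72 h before lysis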); conditions: P. falciparum 3D7 proliferation; at 28.7 µM (top of the series)
In short: as §1

[19] = qHTS profiling for inhibitors of Plasmodium falciparum (DD2) proliferation (AID 743323; call rule not given here); conditions: lower = more inhibition; at 28.7 µM (top of the series)
In short: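 P. falciparum Dd2-infected erythrocytes (0.3% parasitemia, 2.5% hematocrit) exposed 72 h at 37 C, 5% CO2. Lysis with SYBR Green, overnight at room temperature, fluorescence 485/535 nm; normalized to 0.29 uM artemisinin and DMSO.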

[20] = qHTS profiling for inhibitors of Plasmodium falciparum (HB3) proliferation (AID 743324); conditions: Plasmodium falciparum HB3 blood-stage proliferation; at 28.7 µM (top of the series)
In short: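 P. falciparum HB3 grown in erythrocytes (0.3% parasitemia, 2.5% hematocrit final) with compound for 72 h at 37 C, 5% CO2. Parasite DNA detected by SYBR Green after saponin/triton lysis overnight; normalized to 0.29 uM artemisinin and DMSO.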

Chain of Arylsulfatase A (Homo sapiens) (P15289 whole entry, looked up): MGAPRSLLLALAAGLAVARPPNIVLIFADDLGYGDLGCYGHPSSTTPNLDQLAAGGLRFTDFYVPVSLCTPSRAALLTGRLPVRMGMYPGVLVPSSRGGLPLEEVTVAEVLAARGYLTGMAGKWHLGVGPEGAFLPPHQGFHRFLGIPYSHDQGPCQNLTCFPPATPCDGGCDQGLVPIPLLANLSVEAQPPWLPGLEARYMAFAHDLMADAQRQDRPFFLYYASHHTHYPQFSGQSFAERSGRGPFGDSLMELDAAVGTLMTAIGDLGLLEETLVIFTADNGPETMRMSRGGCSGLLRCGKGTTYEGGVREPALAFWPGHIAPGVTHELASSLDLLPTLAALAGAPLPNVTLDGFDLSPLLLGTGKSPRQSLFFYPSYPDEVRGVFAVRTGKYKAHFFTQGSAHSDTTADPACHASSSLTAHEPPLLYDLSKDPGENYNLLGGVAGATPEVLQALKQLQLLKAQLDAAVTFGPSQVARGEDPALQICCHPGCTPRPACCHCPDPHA
T1 sequence (P35557 whole entry, looked up): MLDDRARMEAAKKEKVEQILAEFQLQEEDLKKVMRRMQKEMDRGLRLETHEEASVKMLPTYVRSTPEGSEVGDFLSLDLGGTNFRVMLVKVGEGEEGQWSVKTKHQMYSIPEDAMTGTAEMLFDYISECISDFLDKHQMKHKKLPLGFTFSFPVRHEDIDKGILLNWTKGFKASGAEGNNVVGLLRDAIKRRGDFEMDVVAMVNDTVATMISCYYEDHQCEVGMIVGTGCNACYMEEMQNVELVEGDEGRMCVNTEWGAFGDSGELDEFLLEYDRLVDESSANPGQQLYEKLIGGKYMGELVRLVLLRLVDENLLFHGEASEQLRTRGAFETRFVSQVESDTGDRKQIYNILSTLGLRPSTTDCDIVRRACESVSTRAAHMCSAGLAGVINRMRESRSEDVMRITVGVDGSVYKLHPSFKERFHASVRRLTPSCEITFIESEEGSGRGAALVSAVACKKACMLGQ
T1 sequence (Q14397 whole entry, looked up): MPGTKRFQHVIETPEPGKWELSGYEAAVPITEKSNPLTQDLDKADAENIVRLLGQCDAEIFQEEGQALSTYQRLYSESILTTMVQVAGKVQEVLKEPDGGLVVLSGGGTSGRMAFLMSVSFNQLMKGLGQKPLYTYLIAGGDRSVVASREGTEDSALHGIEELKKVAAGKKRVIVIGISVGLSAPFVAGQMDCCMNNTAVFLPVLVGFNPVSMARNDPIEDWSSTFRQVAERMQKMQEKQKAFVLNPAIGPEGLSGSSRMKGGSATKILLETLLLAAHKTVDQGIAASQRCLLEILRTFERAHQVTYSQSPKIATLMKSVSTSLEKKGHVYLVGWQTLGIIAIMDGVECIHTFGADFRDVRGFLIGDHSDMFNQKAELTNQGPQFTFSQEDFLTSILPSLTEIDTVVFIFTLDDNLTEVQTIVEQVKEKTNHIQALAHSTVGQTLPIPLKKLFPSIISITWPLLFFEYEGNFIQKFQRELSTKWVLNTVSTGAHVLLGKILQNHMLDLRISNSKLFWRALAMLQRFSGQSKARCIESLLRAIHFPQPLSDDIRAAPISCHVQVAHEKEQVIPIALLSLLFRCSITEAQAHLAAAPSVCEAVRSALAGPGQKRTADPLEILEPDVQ

Compound: CCCC(C)(COC(N)=O)COC(=O)NC(C)C (configuration not stated)
- Potency [1]: inactive
- outcome [2]: inactive
- outcome [3]: inactive
- outcome [4]: inactive
- Potency [5]: inactive
- max response [6]: -3.52% (inactive) and -3.1% (inactive)
- outcome [7]: inactive
- outcome [8]: inactive
- outcome [9]: inactive
- max response [10]: 10.4% (inactive) and -6.54% (inactive)
- max response [11]: -8.51% (inactive) and -1.5% (inactive)
- Potency [12]: inactive
- parasite growth, % of DMSO control [13]: 93%
- parasite growth remaining, % of DMSO control (lower = more inhibition) [14]: 91%
- parasite growth, % of control (lower = inhibition) [15]: 119%
- growth, % of control [16]: 100%

Compound: O=C(O)C(=O)c1cn(Cc2ccccc2)c2ccc(-c3ccc(OC(F)(F)F)cc3)cc12
- outcome [17]: inactive
- max response [10]: 14.9% (inactive)
- remaining parasite growth % (stronger effect = lower value) [18]: 110%
- activity, percent of control [19]: 90.7%
- remaining proliferation (% of control), lower = more inhibition [20]: 30.7%
- parasite growth, % of DMSO control [13]: 222%
- parasite growth remaining, % of DMSO control (lower = more inhibition) [14]: 108%
- parasite growth, % of control (lower = inhibition) [15]: 77.4%
- growth, % of control [16]: 506%

Compound: NCC(CC(=O)O)c1ccc(Cl)cc1 (configuration not stated)
- Potency [1]: inactive
- outcome [2]: inactive
- outcome [3]: inactive
- outcome [4]: inactive
- outcome [7]: inactive
- outcome [8]: inactive
- outcome [9]: inactive
- max response [10]: 0.281% (inactive) and 9.05% (inactive)

Compound: C=C(C)[C@H]1Cc2c(ccc3c2O[C@@H]2COc4cc(OC)c(OC)cc4[C@@H]2C3=O)O1
- Potency [1]: inactive
- outcome [2]: inactive
- outcome [3]: inactive
- outcome [4]: inactive
- Potency [5]: inactive
- outcome [7]: inactive
- outcome [8]: inactive
- outcome [9]: inactive
- max response [10]: 2.33% (inactive) and 3.94% (inactive)
- Potency [12]: inactive
- remaining parasite growth % (stronger effect = lower value) [18]: 82.1%
- activity, percent of control [19]: 97.6%
- parasite growth, % of DMSO control [13]: 86.6%
- parasite growth remaining, % of DMSO control (lower = more inhibition) [14]: 94.4%
- parasite growth, % of control (lower = inhibition) [15]: 35.5%
- growth, % of control [16]: 90.3%

Compound: CCCN1CCC[C@@H]2Cc3nc(N)ncc3C[C@H]21
- Potency [1]: inactive
- outcome [2]: inactive
- outcome [3]: inactive
- outcome [4]: inactive
- outcome [7]: inactive
- outcome [8]: inactive
- outcome [9]: inactive
- max response [10]: 3.72% (inactive) and 1.86% (inactive)

Compound: Nc1ccncc1
- Potency [1]: inactive
- outcome [2]: inactive
- outcome [3]: inactive
- outcome [4]: inactive
- Potency [5]: inactive
- outcome [7]: inactive
- outcome [8]: inactive
- outcome [9]: inactive
- max response [10]: 0.934% (inactive) and 25.7% (inactive)
- max response [11]: -3.71% (inactive)
- Potency [12]: inactive

Compound: Cc1sc2c(c1C)C(c1ccc(Cl)cc1)=N[C@@H](CC(=O)OC(C)(C)C)c1nnc(C)n1-2
- outcome [17]: inactive
- max response [10]: -19.5% (inactive)
- remaining parasite growth % (stronger effect = lower value) [18]: 4.84%
- activity, percent of control [19]: 14.6%
- remaining proliferation (% of control), lower = more inhibition [20]: -1.43%
- parasite growth, % of DMSO control [13]: 16.3%
- parasite growth remaining, % of DMSO control (lower = more inhibition) [14]: 24.4%
- parasite growth, % of control (lower = inhibition) [15]: 29.2%
- growth, % of control [16]: 12.7%
